According to the supplement of paper PMC11732987, “Enantioselective OTUD7B fragment discovery through chemoproteomics screening and high-throughput optimisation” (Communications Chemistry, 2025):

Key:
Test in all cases: log2 ratio of Biotin-Ahx-Ub-VS probe labelling (fragment/DMSO); higher = less target engagement (more negative = stronger competition), active = hit call of the paper (q ≤ 0.05, log2 ratio ≤ -1)
Conditions in all cases: compound concentration: 200 uM; treatment time: 3 h
[1] = molecular target: USP34 (UniProt Q70CQ2)
USP34, sequence (Q70CQ2 whole entry, the tested form may be a part): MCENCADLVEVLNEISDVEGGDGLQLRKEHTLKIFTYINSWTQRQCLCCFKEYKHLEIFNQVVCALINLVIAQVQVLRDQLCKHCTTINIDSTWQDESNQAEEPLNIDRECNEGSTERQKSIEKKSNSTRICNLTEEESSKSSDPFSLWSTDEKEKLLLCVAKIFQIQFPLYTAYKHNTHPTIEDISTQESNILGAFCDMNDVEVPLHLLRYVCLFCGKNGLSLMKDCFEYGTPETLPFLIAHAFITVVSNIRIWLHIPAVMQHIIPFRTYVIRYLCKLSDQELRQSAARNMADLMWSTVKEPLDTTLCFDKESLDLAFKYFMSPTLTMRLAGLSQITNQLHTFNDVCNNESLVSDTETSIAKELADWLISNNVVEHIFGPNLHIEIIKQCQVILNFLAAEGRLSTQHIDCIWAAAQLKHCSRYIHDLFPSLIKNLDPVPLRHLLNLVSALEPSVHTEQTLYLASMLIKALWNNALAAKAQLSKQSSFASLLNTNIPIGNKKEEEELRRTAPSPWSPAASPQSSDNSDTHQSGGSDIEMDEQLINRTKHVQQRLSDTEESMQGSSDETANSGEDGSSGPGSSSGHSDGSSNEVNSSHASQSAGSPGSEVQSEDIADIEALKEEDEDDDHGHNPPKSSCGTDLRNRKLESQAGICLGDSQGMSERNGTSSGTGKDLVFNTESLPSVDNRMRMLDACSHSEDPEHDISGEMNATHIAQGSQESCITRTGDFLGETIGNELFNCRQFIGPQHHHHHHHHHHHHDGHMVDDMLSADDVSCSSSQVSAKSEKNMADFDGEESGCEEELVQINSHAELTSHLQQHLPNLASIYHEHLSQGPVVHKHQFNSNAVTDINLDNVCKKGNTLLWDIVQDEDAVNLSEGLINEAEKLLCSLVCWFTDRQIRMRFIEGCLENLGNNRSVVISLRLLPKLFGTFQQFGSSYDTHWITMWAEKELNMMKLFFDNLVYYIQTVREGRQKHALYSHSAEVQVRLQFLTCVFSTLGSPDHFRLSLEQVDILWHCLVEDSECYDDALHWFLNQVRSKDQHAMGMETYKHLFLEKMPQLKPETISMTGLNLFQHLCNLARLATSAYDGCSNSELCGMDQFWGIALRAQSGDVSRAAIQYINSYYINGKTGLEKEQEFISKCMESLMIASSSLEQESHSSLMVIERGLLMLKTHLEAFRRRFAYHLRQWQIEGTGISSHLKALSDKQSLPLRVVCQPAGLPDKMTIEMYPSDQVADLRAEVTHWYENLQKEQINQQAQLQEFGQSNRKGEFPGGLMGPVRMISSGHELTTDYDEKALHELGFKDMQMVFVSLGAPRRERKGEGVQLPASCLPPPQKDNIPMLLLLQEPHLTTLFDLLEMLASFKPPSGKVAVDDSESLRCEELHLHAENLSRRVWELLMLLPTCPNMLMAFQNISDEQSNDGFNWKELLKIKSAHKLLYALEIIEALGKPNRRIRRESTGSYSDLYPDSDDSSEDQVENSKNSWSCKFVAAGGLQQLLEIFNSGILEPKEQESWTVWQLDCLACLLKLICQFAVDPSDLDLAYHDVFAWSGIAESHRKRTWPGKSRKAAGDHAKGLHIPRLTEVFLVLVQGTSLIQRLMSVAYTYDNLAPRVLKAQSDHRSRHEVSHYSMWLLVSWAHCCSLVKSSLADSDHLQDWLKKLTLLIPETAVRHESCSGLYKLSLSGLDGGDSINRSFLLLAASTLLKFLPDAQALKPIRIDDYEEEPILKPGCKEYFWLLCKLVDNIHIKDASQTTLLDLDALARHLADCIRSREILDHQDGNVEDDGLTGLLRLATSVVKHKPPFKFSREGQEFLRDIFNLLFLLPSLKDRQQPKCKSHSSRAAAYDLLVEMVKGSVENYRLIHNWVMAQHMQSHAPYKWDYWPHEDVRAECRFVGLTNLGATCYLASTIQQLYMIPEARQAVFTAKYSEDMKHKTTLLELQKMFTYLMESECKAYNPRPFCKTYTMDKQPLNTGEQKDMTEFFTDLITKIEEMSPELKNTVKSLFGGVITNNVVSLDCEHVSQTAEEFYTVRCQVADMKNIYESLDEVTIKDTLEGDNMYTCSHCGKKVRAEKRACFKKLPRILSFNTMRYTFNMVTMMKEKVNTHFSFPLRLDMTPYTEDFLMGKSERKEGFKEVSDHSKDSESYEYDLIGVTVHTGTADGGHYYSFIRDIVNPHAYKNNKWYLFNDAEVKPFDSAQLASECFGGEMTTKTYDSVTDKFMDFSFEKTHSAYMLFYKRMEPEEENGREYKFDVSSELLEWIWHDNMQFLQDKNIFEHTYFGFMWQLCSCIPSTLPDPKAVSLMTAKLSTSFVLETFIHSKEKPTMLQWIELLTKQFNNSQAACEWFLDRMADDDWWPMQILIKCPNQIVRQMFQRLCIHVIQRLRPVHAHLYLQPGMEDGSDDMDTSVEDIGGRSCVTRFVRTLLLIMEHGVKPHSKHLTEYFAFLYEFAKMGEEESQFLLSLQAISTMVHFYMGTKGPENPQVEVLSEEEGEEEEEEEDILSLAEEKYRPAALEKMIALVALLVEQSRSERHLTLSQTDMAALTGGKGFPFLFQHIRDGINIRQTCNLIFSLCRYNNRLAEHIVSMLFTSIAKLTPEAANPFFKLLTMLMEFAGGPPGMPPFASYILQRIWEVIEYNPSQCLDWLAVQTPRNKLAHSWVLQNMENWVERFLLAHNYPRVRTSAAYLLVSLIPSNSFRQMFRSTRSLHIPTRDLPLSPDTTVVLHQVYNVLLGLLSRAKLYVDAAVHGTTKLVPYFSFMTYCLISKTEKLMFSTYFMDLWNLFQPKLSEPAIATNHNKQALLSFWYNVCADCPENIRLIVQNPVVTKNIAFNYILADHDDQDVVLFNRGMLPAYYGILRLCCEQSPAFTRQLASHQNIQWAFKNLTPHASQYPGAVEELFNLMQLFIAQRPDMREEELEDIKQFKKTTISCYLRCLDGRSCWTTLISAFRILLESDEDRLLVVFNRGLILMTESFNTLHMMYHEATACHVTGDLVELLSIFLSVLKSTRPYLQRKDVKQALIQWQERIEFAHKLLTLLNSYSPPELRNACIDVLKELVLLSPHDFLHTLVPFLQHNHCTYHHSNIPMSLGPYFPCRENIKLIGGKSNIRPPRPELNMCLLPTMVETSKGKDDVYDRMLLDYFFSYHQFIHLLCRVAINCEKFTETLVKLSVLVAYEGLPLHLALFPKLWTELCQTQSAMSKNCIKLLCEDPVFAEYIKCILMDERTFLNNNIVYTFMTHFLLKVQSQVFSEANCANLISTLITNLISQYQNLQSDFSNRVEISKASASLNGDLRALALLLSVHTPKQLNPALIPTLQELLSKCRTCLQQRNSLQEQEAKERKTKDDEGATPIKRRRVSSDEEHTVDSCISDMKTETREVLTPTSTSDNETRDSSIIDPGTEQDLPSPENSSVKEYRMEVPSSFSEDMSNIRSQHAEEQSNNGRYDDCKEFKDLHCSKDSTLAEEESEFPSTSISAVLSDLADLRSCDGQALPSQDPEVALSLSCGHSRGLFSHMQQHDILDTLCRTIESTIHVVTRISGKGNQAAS
How it was run: (§1)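 HEK293T lysate (495 µg per sample, in Tris/CHAPS/IGEPAL buffer with protease inhibitors) was exposed in triplicate for 3 h to fragment at 200 µM or to vehicle, then to Biotin-Ahx-Ub-VS at 0.5 µM final for 1 h. Labelled DUBs were enriched on NeutrAvidin, digested with LysC and trypsin, and analysed by diaPASEF LC-MS/MS. Spectronaut label-free quantities were normalised to the global median, and values are average log2 ratios of fragment over vehicle from an unpaired t-test. Only proteins with ≥2 unique peptides were used.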

[2] = molecular target: T1, USP36 (UniProt Q9P275)
T1 sequence (whole entry): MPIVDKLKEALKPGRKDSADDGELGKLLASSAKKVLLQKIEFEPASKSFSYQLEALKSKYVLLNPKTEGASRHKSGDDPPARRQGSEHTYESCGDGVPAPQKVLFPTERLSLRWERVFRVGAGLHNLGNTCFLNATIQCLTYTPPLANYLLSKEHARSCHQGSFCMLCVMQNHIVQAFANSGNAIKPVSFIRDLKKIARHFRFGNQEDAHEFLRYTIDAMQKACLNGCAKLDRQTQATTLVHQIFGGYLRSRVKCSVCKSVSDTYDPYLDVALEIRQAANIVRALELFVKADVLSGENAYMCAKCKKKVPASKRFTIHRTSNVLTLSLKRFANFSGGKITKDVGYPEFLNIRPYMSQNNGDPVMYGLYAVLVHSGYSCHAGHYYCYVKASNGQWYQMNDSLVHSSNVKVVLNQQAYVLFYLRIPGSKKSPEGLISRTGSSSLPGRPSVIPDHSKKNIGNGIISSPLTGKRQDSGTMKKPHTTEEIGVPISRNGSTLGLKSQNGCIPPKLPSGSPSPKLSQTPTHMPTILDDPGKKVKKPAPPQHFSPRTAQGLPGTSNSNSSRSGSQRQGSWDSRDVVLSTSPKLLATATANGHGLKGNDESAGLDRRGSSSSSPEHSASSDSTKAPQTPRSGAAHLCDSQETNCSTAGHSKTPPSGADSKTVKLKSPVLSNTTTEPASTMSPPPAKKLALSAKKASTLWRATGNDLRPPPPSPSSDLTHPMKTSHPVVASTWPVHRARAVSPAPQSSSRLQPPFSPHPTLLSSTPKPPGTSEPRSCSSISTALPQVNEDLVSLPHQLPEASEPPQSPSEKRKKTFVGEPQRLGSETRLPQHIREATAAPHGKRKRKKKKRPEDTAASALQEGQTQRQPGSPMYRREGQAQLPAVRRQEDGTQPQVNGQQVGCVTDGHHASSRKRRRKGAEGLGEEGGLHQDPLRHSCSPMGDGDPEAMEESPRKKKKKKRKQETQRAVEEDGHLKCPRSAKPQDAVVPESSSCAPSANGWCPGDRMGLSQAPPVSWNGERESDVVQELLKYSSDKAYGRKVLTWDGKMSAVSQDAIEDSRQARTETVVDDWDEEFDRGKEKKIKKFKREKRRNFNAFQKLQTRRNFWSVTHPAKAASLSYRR
How it was run: as §1

[3] = molecular target: T2, USP38 (UniProt Q8NB14)
T2 sequence (whole entry): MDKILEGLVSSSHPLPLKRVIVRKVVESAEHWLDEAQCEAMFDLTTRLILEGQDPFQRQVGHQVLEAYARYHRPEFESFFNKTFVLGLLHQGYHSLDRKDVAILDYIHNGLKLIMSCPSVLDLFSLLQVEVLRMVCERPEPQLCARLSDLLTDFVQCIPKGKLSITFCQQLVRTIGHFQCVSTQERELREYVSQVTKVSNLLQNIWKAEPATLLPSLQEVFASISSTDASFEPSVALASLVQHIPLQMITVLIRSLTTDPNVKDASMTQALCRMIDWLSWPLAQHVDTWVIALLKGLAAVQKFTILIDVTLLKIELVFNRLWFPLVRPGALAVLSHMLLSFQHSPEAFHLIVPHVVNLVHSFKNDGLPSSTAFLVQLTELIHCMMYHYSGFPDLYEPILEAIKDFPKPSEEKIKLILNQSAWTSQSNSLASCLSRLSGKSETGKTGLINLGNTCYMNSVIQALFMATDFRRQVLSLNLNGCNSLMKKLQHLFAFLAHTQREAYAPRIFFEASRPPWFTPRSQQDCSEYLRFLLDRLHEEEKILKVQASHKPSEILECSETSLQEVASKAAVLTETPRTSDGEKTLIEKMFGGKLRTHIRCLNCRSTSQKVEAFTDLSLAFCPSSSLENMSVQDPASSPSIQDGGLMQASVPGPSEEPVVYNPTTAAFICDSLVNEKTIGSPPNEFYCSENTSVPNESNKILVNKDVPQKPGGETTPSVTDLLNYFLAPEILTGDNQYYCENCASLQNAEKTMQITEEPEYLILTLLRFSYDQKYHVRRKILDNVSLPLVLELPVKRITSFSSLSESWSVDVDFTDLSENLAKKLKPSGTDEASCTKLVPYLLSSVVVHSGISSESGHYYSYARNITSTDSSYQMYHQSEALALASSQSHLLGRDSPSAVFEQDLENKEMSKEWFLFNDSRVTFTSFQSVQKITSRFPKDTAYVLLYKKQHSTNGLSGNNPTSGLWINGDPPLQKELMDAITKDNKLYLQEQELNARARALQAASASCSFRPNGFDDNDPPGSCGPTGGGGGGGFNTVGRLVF
How it was run: as §1

[4] = molecular target: T3, USP39 (UniProt Q53GS9)
T3 sequence (whole entry): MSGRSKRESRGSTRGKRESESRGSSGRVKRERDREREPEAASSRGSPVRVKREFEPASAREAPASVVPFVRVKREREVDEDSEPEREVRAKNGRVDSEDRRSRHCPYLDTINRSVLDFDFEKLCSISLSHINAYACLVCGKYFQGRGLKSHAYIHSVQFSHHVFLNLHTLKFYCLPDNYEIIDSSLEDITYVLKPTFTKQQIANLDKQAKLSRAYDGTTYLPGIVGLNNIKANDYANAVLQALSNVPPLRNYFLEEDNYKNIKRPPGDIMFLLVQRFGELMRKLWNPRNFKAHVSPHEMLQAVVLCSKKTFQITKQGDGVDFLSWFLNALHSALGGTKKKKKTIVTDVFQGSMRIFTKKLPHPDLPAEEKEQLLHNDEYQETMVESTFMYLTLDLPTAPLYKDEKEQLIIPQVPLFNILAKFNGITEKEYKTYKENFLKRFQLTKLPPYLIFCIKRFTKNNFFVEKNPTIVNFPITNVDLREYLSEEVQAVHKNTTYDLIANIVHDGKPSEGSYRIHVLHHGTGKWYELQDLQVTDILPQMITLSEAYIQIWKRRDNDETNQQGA
How it was run: as §1

[5] = molecular target: T4, USP4 (UniProt Q13107)
T4 sequence (whole entry): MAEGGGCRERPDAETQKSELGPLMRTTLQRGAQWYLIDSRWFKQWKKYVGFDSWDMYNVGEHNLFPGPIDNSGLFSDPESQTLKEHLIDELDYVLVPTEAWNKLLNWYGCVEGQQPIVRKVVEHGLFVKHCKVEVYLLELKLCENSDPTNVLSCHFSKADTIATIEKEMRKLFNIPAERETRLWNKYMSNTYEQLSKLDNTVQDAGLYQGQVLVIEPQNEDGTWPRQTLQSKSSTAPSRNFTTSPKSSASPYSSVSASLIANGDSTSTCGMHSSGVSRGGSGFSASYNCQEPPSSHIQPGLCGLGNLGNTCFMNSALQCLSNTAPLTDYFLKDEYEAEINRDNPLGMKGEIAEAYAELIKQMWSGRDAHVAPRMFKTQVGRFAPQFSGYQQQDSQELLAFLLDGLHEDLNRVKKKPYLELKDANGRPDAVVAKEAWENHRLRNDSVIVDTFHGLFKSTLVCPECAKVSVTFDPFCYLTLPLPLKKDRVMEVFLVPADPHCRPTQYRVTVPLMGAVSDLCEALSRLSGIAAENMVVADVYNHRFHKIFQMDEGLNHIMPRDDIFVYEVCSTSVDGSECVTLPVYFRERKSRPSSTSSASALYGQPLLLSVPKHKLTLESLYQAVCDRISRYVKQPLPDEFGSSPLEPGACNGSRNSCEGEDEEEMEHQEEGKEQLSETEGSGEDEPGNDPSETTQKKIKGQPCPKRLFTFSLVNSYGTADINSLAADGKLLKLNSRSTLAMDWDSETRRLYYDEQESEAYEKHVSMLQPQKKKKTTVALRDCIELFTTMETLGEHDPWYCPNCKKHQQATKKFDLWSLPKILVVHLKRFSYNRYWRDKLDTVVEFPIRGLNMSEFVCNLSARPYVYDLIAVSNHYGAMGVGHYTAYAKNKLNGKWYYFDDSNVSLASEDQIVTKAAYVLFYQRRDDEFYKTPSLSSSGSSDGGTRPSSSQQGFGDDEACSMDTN
How it was run: as §1

Measured: log2 ratio of Biotin-Ahx-Ub-VS probe labelling

CC1(NC(=O)CCl)CCS(=O)(=O)C1 (stereo not given)
inactive: [1] -0.257 | [2] -0.302 | [3] -0.653 | [4] -0.0411 | [5] -0.424
